# Source: the supplement of paper PMC4466140
# Assays:
# Assay in all cases: SPOT peptide array binding signal intensity (averaged, normalized) (arbitrary units (background-subtracted, floor 0; scale differs between SH3 domains)); higher = stronger binding of the SH3 domain to the peptide
# AgAbp1 = biological target: AgAbp1
# In short: (§1)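 GST-SH3 fusions from four yeast species, purified on glutathione Sepharose, were incubated at 10 μg/ml overnight at 4°C on membranes of synthetic 15-mer peptides in which cysteines were replaced with serines. Binding signal is the normalized, background-subtracted spot intensity averaged over replicates, in domain-specific arbitrary units.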
# AgBbc1 = biological target: AgBbc1
# In short: as §1
# AgBem1-D1 = biological target: AgBem1-D1
# In short: as §1
# AgBzz1-D1 = biological target: AgBzz1-D1
# In short: as §1
# AgBzz1-D2 = biological target: AgBzz1-D2
# In short: as §1
# AgCyk3 = biological target: AgCyk3
# In short: as §1
# AgFus1 = biological target: AgFus1
# In short: as §1
# AgHof1 = biological target: AgHof1
# In short: as §1
# AgHse1 = biological target: AgHse1
# In short: as §1
# AgLsb1 = biological target: AgLsb1
# In short: as §1
# AgLsb4 = biological target: AgLsb4
# In short: as §1
# AgMyo5 = biological target: AgMyo5
# In short: as §1
# AgNbp2 = biological target: AgNbp2
# In short: as §1
# AgRvs167 = biological target: AgRvs167
# In short: as §1
# AgSho1 = biological target: AgSho1
# In short: as §1
# AgSla1-D1-D2 = biological target: AgSla1-D1-D2
# In short: as §1
# AgSla1-D3 = biological target: AgSla1-D3
# In short: as §1
# CaAbp1-D1 = biological target: CaAbp1-D1
# In short: as §1
# CaAbp1-D2 = biological target: CaAbp1-D2
# In short: as §1
# CaBbc1 = biological target: CaBbc1
# In short: as §1
# CaBem1-D1 = biological target: CaBem1-D1
# In short: as §1
# CaBzz1-D1 = biological target: CaBzz1-D1
# In short: as §1
# CaBzz1-D2 = biological target: CaBzz1-D2
# In short: as §1
# CaCyk3 = biological target: CaCyk3
# In short: as §1
# CaFus1 = biological target: CaFus1
# In short: as §1
# CaHof1 = biological target: CaHof1
# In short: as §1
# CaHse1 = biological target: CaHse1
# In short: as §1
# CaLsb1 = biological target: CaLsb1
# In short: as §1
# CaLsb4 = biological target: CaLsb4
# In short: as §1
# CaMyo5 = biological target: CaMyo5
# In short: as §1
# CaNbp2 = biological target: CaNbp2
# In short: as §1
# CaRvs167 = biological target: CaRvs167
# In short: as §1
# CaRvs167-3 = biological target: CaRvs167-3
# In short: as §1
# CaSho1 = biological target: CaSho1
# In short: as §1
# CaSla1-D1-D2 = biological target: CaSla1-D1-D2
# In short: as §1
# CaSla1-D3 = biological target: CaSla1-D3
# In short: as §1
# ScAbp1 = biological target: ScAbp1
# In short: as §1
# ScBbc1 = biological target: ScBbc1
# In short: as §1
# ScBem1-D1 = biological target: ScBem1-D1
# In short: as §1
# ScBzz1-D1 = biological target: ScBzz1-D1
# In short: as §1
# ScBzz1-D2 = biological target: ScBzz1-D2
# In short: as §1
# ScCyk3 = biological target: ScCyk3
# In short: as §1
# ScFus1 = biological target: ScFus1
# In short: as §1
# ScHof1 = biological target: ScHof1
# In short: as §1
# ScHse1 = biological target: ScHse1
# In short: as §1
# ScLsb1 = biological target: ScLsb1
# In short: as §1
# ScLsb2 = biological target: ScLsb2
# In short: as §1
# ScLsb3 = biological target: ScLsb3
# In short: as §1
# ScLsb4 = biological target: ScLsb4
# In short: as §1
# ScMyo3 = biological target: ScMyo3
# In short: as §1
# ScMyo5 = biological target: ScMyo5
# In short: as §1
# ScNbp2 = biological target: ScNbp2
# In short: as §1
# ScPex13 = biological target: ScPex13
# In short: as §1
# ScRvs167 = biological target: ScRvs167
# In short: as §1
# ScSho1 = biological target: ScSho1
# In short: as §1
# ScSla1-D1-D2 = biological target: ScSla1-D1-D2
# In short: as §1
# ScSla1-D3 = biological target: ScSla1-D3
# In short: as §1
# SpAbp1-D1 = biological target: SpAbp1-D1
# In short: as §1
# SpBbc1 = biological target: SpBbc1
# In short: as §1
# SpBzz1-D1 = biological target: SpBzz1-D1
# In short: as §1
# SpBzz1-D2 = biological target: SpBzz1-D2
# In short: as §1
# SpCyk3 = biological target: SpCyk3
# In short: as §1
# SpHof1 = biological target: SpHof1
# In short: as §1
# SpHof1-2 = biological target: SpHof1-2
# In short: as §1
# SpHof1-3 = biological target: SpHof1-3
# In short: as §1
# SpHse1 = biological target: SpHse1
# In short: as §1
# SpLsb1 = biological target: SpLsb1
# In short: as §1
# SpLsb4 = biological target: SpLsb4
# In short: as §1
# SpMyo1 = biological target: SpMyo1
# In short: as §1
# SpNbp2 = biological target: SpNbp2
# In short: as §1
# SpPex13 = biological target: SpPex13
# In short: as §1
# SpRvs167 = biological target: SpRvs167
# In short: as §1
# SpSla1-D1-D2 = biological target: SpSla1-D1-D2
# In short: as §1
# SpSla1-D3 = biological target: SpSla1-D3
# In short: as §1
binder,measurement,setting,value
IKKRNKIRLPSGSPE,SPOT peptide array binding signal intensity,AgAbp1,286
same,SPOT peptide array binding signal intensity,AgBbc1,23.8
same,SPOT peptide array binding signal intensity,AgBem1-D1,55
same,SPOT peptide array binding signal intensity,AgBzz1-D1,22
same,SPOT peptide array binding signal intensity,AgBzz1-D2,34.5
same,SPOT peptide array binding signal intensity,AgCyk3,7
same,SPOT peptide array binding signal intensity,AgFus1,279
same,SPOT peptide array binding signal intensity,AgHof1,52.5
same,SPOT peptide array binding signal intensity,AgHse1,766
same,SPOT peptide array binding signal intensity,AgLsb1,7
same,SPOT peptide array binding signal intensity,AgLsb4,97
same,SPOT peptide array binding signal intensity,AgMyo5,1.75
same,SPOT peptide array binding signal intensity,AgNbp2,202
same,SPOT peptide array binding signal intensity,AgRvs167,5.67
same,SPOT peptide array binding signal intensity,AgSho1,36
same,SPOT peptide array binding signal intensity,AgSla1-D1-D2,89
same,SPOT peptide array binding signal intensity,AgSla1-D3,7
same,SPOT peptide array binding signal intensity,CaAbp1-D1,1510
same,SPOT peptide array binding signal intensity,CaAbp1-D2,858
same,SPOT peptide array binding signal intensity,CaBbc1,94.2
same,SPOT peptide array binding signal intensity,CaBem1-D1,16
same,SPOT peptide array binding signal intensity,CaBzz1-D1,104
same,SPOT peptide array binding signal intensity,CaBzz1-D2,132
same,SPOT peptide array binding signal intensity,CaCyk3,17
same,SPOT peptide array binding signal intensity,CaFus1,615
same,SPOT peptide array binding signal intensity,CaHof1,1.25
same,SPOT peptide array binding signal intensity,CaHse1,38
same,SPOT peptide array binding signal intensity,CaLsb1,1.5
same,SPOT peptide array binding signal intensity,CaLsb4,79
same,SPOT peptide array binding signal intensity,CaMyo5,1.5
same,SPOT peptide array binding signal intensity,CaNbp2,271
same,SPOT peptide array binding signal intensity,CaRvs167,11.7
same,SPOT peptide array binding signal intensity,CaRvs167-3,67.2
same,SPOT peptide array binding signal intensity,CaSho1,506
same,SPOT peptide array binding signal intensity,CaSla1-D1-D2,30
same,SPOT peptide array binding signal intensity,CaSla1-D3,0.5
same,SPOT peptide array binding signal intensity,ScAbp1,39
same,SPOT peptide array binding signal intensity,ScBbc1,12.8
same,SPOT peptide array binding signal intensity,ScBem1-D1,62
same,SPOT peptide array binding signal intensity,ScBzz1-D1,20
same,SPOT peptide array binding signal intensity,ScBzz1-D2,15
same,SPOT peptide array binding signal intensity,ScCyk3,181
same,SPOT peptide array binding signal intensity,ScFus1,242
same,SPOT peptide array binding signal intensity,ScHof1,1.5
same,SPOT peptide array binding signal intensity,ScHse1,1420
same,SPOT peptide array binding signal intensity,ScLsb1,6.25
same,SPOT peptide array binding signal intensity,ScLsb2,11
same,SPOT peptide array binding signal intensity,ScLsb3,162
same,SPOT peptide array binding signal intensity,ScLsb4,13
same,SPOT peptide array binding signal intensity,ScMyo3,4
same,SPOT peptide array binding signal intensity,ScMyo5,6
same,SPOT peptide array binding signal intensity,ScNbp2,256
same,SPOT peptide array binding signal intensity,ScPex13,7.5
same,SPOT peptide array binding signal intensity,ScRvs167,33
same,SPOT peptide array binding signal intensity,ScSho1,681
same,SPOT peptide array binding signal intensity,ScSla1-D1-D2,362
same,SPOT peptide array binding signal intensity,ScSla1-D3,30
same,SPOT peptide array binding signal intensity,SpAbp1-D1,512
same,SPOT peptide array binding signal intensity,SpBbc1,2
same,SPOT peptide array binding signal intensity,SpBzz1-D1,122
RPVPRRPSQPLNTLS,SPOT peptide array binding signal intensity,AgAbp1,306
same,SPOT peptide array binding signal intensity,AgBbc1,801
same,SPOT peptide array binding signal intensity,AgBem1-D1,68.5
same,SPOT peptide array binding signal intensity,AgBzz1-D1,100
same,SPOT peptide array binding signal intensity,AgBzz1-D2,89
same,SPOT peptide array binding signal intensity,AgCyk3,1.25
same,SPOT peptide array binding signal intensity,AgFus1,24
same,SPOT peptide array binding signal intensity,AgHof1,32.8
same,SPOT peptide array binding signal intensity,AgHse1,67.5
same,SPOT peptide array binding signal intensity,AgLsb1,94.8
same,SPOT peptide array binding signal intensity,AgLsb4,2090
same,SPOT peptide array binding signal intensity,AgMyo5,≤ 0
same,SPOT peptide array binding signal intensity,AgNbp2,2250
same,SPOT peptide array binding signal intensity,AgRvs167,182
same,SPOT peptide array binding signal intensity,AgSho1,12.8
same,SPOT peptide array binding signal intensity,AgSla1-D1-D2,17
same,SPOT peptide array binding signal intensity,AgSla1-D3,7.12
same,SPOT peptide array binding signal intensity,CaAbp1-D1,456
same,SPOT peptide array binding signal intensity,CaAbp1-D2,805
same,SPOT peptide array binding signal intensity,CaBbc1,1900
same,SPOT peptide array binding signal intensity,CaBem1-D1,34
same,SPOT peptide array binding signal intensity,CaBzz1-D1,388
same,SPOT peptide array binding signal intensity,CaBzz1-D2,189
same,SPOT peptide array binding signal intensity,CaCyk3,413
same,SPOT peptide array binding signal intensity,CaFus1,141
same,SPOT peptide array binding signal intensity,CaHof1,0.25
same,SPOT peptide array binding signal intensity,CaHse1,56.1
same,SPOT peptide array binding signal intensity,CaLsb1,1.25
same,SPOT peptide array binding signal intensity,CaLsb4,2000
same,SPOT peptide array binding signal intensity,CaMyo5,8
same,SPOT peptide array binding signal intensity,CaNbp2,1770
same,SPOT peptide array binding signal intensity,CaRvs167,1240
same,SPOT peptide array binding signal intensity,CaRvs167-3,6
same,SPOT peptide array binding signal intensity,CaSho1,19.5
same,SPOT peptide array binding signal intensity,CaSla1-D1-D2,796
same,SPOT peptide array binding signal intensity,CaSla1-D3,5
same,SPOT peptide array binding signal intensity,ScAbp1,280
same,SPOT peptide array binding signal intensity,ScBbc1,514
same,SPOT peptide array binding signal intensity,ScBem1-D1,6.5
same,SPOT peptide array binding signal intensity,ScBzz1-D1,43.2
same,SPOT peptide array binding signal intensity,ScBzz1-D2,25.8
same,SPOT peptide array binding signal intensity,ScCyk3,22
same,SPOT peptide array binding signal intensity,ScFus1,≤ 0
same,SPOT peptide array binding signal intensity,ScHof1,0.5
same,SPOT peptide array binding signal intensity,ScHse1,389
same,SPOT peptide array binding signal intensity,ScLsb1,258
same,SPOT peptide array binding signal intensity,ScLsb2,56
same,SPOT peptide array binding signal intensity,ScLsb3,5960
same,SPOT peptide array binding signal intensity,ScLsb4,1750
same,SPOT peptide array binding signal intensity,ScMyo3,2
same,SPOT peptide array binding signal intensity,ScMyo5,1.25
same,SPOT peptide array binding signal intensity,ScNbp2,3100
same,SPOT peptide array binding signal intensity,ScPex13,1420
same,SPOT peptide array binding signal intensity,ScRvs167,2300
same,SPOT peptide array binding signal intensity,ScSho1,163
same,SPOT peptide array binding signal intensity,ScSla1-D1-D2,1000
same,SPOT peptide array binding signal intensity,ScSla1-D3,18
same,SPOT peptide array binding signal intensity,SpAbp1-D1,147
same,SPOT peptide array binding signal intensity,SpBbc1,380
same,SPOT peptide array binding signal intensity,SpBzz1-D1,466
same,SPOT peptide array binding signal intensity,SpBzz1-D2,1.5
same,SPOT peptide array binding signal intensity,SpCyk3,6.75
same,SPOT peptide array binding signal intensity,SpHof1,297
same,SPOT peptide array binding signal intensity,SpHof1-2,441
same,SPOT peptide array binding signal intensity,SpHof1-3,278
same,SPOT peptide array binding signal intensity,SpHse1,297
same,SPOT peptide array binding signal intensity,SpLsb1,350
same,SPOT peptide array binding signal intensity,SpLsb4,5510
same,SPOT peptide array binding signal intensity,SpMyo1,37.8
same,SPOT peptide array binding signal intensity,SpNbp2,81.5
same,SPOT peptide array binding signal intensity,SpPex13,4.25
same,SPOT peptide array binding signal intensity,SpRvs167,3150
same,SPOT peptide array binding signal intensity,SpSla1-D1-D2,13
same,SPOT peptide array binding signal intensity,SpSla1-D3,2
